High-throughput results as filed in PubChem.
The list is not random: actives were taken first. Their share in the collection is about 3.2%.
PHOSPHO1 inh – PHOSPHO1 (human) inhibition. Q8TCT1. recombinant PHOSPHO1, absorbance phosphatase assay. inhibition, % at 13.3 µM. 290,000 compounds, 1.1% hits; in the data active = inhibition above about 60%
ANO1 activ – activates or potentiates the mouse TMEM16A chloride channel; B-score at 10 µM; 340,000 compounds, 0.3% hits; HEK293 TMEM16A/YFP-H148Q/I152L, iodide quench fluorescence; stronger effect = lower value; Q8BHY3;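 active = fluorescence-ratio B-score plate-corrected deviation score at least 3 library SD below zero, with starting fluorescence score within 5 deviations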;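 note: channel opened by trigger with iodide after compound preincubation; score built on the fluorescence ratio of max minus min over baseline; more negative score means more quench and so TMEM16A activation or potentiation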
Target sequence (Q8BHY3 whole entry, looked up): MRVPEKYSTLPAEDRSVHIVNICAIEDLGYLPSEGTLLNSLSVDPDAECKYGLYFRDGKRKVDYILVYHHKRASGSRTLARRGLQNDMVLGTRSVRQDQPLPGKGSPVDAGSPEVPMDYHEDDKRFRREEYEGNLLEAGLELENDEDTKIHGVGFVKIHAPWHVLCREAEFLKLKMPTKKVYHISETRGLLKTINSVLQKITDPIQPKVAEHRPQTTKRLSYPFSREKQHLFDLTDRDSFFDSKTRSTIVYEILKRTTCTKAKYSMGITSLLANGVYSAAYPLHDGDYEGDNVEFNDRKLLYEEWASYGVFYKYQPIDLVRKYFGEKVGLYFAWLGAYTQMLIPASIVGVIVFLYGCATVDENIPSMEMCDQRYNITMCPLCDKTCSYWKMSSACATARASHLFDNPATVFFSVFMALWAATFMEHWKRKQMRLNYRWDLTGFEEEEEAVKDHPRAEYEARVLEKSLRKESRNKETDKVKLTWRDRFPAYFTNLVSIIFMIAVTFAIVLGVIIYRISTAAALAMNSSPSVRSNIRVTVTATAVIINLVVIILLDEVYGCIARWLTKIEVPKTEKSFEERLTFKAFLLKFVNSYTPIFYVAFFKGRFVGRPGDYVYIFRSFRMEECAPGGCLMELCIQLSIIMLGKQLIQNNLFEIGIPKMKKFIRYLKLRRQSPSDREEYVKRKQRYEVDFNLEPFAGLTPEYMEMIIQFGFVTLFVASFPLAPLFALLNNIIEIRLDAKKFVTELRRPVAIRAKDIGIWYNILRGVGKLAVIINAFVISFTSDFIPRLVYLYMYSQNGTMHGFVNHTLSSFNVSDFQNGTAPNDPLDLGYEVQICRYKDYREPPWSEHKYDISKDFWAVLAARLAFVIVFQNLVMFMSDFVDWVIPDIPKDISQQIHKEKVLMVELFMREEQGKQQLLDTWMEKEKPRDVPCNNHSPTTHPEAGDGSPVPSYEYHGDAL
CHT PAM – allosterically activates the human high affinity choline transporter. Q9GZV3. CHT-expressing cells, membrane potential dye, choline EC20; stronger effect = higher value; LV-AA mutant CHT in HEK293 cells. B-score at 10 µM. 310,000 compounds, 0.49% hits. AID 488977;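 active = initial fluorescence not abnormally high and integrated response B-score, plate-corrected, over 3 SD above library mean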
ANO1 block – inhibitors of mouse TMEM16A calcium-activated chloride channel. HEK293 TMEM16A/YFP iodide influx fluorescence, ionomycin. 310,000 compounds, 1.2% hits. AID 588511. Q8BHY3. normalized B-score (activity score, 25-100; higher = stronger inhibition) at 10 µM;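 active = ratio plate-corrected score three or more library SD toward inhibition, starting fluorescence score within five deviations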;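 note: score derived from kinetic fluorescence span divided by baseline fluorescence per well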
HDAC3 inh – human HDAC3 inhibition | recombinant HDAC3, fluorogenic peptide/trypsin coupled, fluorescence | O15379 | inhibition, % at 8.3 µM | 320,000 compounds, 0.15% hits; in the data active = inhibition above about 26%, passing the limit was not always enough; inconclusive = no clear call, values can overlap the other calls
CHT inh – inhibitors of human choline transporter CHT. 310,000 compounds, 0.86% hits. B-score at 10 µM. CHT-expressing cells, membrane potential dye, choline response; stronger effect = lower value. Q9GZV3. AID 488975;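 active = B-score over 3 SD under the library average, and starting fluorescence ratio not unusually high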;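 note: choline stimulus applied at its EC90 after an EC20 pre-addition; B-score computed on integrated fluorescence ratio after choline addition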
CHT block conf – confirmation of human choline transporter CHT inhibitors; 2,400 compounds, 70% hits; AID 493221; CHT activity remaining % of control (stronger effect = lower value), % at 10 µM; shares compounds with CHT inh; CHT-expressing cells, choline membrane potential dye; LV-to-AA substituted CHT, HEK293 cells;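 active = choline transporter activity left, mean of duplicates at 10 µM, below buffer-only control mean minus 3 SD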;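 note: depolarization triggered by choline at its EC90 following an EC20 pre-addition; 0% = hemicholinium-3 full block and 100% = buffer-only control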
HEK293 CHT ctr – CHT inhibitor counter-screen hit in parental HEK293 cells; shares compounds with CHT inh; membrane potential dye, choline response; active = decrease or increase beyond buffer ±3SD; membrane potential ratio readout (active if shifted either direction beyond buffer ±3SD; no single direction) at 10 µM; 2,400 compounds, 4% hits;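 note: parental cells lack the transporter so any hit is non-specific; ratio is peak minus trough fluorescence over baseline after EC90 choline challenge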
Starred values were filed as active, the others as inactive; i = inactive; ? = inconclusive; nt = not tested or not shown.

SMILES	PHOSPHO1 inh	ANO1 activ	CHT PAM	ANO1 block	HDAC3 inh	CHT inh	CHT block conf	HEK293 CHT ctr
CCN(CC)CCNC(=O)c1ccc2c(c1NCCO)C(=O)c1ccccc1C2=O	7	nt	i	i	1	i	nt	nt
Cc1cc(C)c(NC(=O)c2ccc[n+](Cc3ccc([N+](=O)[O-])cc3)c2)c(C)c1	-2	i	i	i	3	-10*	11%*	i
Cc1ccc(C(C(=O)NCc2ccccc2)N(C(=O)c2csnn2)C2CC2)cc1 (centres undefined)	31	i	i	i	-16	i	nt	nt
COc1ccc(S(=O)(=O)c2cnc3ccc(OC)cc3c2N2CCC3(CC2)OCCO3)cc1	6	i	i	i	1	-9.7*	23%*	i
O=C(O)c1ccccc1NS(=O)(=O)c1cccc(-n2sc3ccccc3c2=O)c1	35	i	i	i	54*	-6.4*	22%*	i
CSc1ccc(C(=O)C2CCCN(C(=O)c3nonc3C)C2)cc1 (centres undefined)	29	i	i	i	-4	-5.7*	60%*	i
C/C=C(\C)CN1CCC(Oc2cccc(C(=O)NCc3ccccn3)c2)CC1	41	i	i	i	6	-9.1*	21%*	i
CCCn1c(=O)c2c(nc3n2CCCN3CCc2ccc(OC)c(OC)c2)n(C)c1=O	7	i	i	i	5	-5.2*	70%*	i
Cc1cc(C)c(S(=O)(=O)c2ccccc2C)c(OCCO)n1	24	i	i	i	-2	i	nt	nt
C#CC[N+]1(CC#Cc2cccc(C)c2)CCCCC1	-8	i	i	i	?	-6.7*	39%*	i
CCOC(=O)c1cnc2ccc(OCC)cc2c1NCc1cccnc1	3	i	i	i	nt	i	nt	nt
Cc1cc(C)n(-c2nnc(NCc3ccc(Cl)cc3)nn2)n1	12	i	i	i	3	i	nt	nt
CCc1ccc(OCC(=O)Nc2ccncc2)c(Br)c1	39	i	i	i	2	i	nt	nt
CC(C)c1nnc(NC(=O)c2nc(S(=O)(=O)Cc3ccccc3)ncc2Cl)s1	50	i	i	i	nt	-7.7*	3.0%*	i
CCN(CC)CCCC(C)NC(=O)c1cccc(S(=O)(=O)N2CCc3ccccc32)c1 (centres undefined)	-4	i	i	i	-1	i	nt	nt
O=c1[nH]c2ccccc2nc1C(Nc1ccccc1)c1ccccc1 (centres undefined)	25	i	i	i	4	i	nt	nt
Cc1ccc(S(=O)(=O)NCCC(=O)NC(C)CCc2ccccc2)cc1 (centres undefined)	nt	i	i	i	nt	-5.1*	50%*	i
Cc1nnc(SCc2nnc(-c3cccs3)o2)n1C	24	i	i	i	-3	-7*	i	i
Cc1cc(C)n(-c2ccc(Oc3ccccc3)c(S(=O)(=O)O)c2)n1	-3	i	i	i	-4	i	nt	nt
c1ccc(OCCCc2nc(-c3ccncc3)no2)cc1	-14	i	i	i	nt	i	59%*	-8.4*
CC/C(=C(/CC)c1ccc(O)cc1)c1ccc(O)cc1	24	i	i	i	3	-7.4*	55%*	i
CN(NS(=O)(=O)c1ccc(Br)cc1)c1nc(C(F)(F)F)nc2ccccc12	4	i	i	25*	nt	-5.6*	i	i
COc1ccc(N(C(C)C(=O)NN=C2CCCC2)S(C)(=O)=O)cc1 (centres undefined)	48	i	i	i	-7	i	nt	nt
CCC1(c2ccccc2)NC(=O)N(CC(=O)N(c2ccccc2)C2CCS(=O)(=O)C2)C1=O (centres undefined)	nt	i	nt	nt	-2	nt	nt	nt
Cc1csc(C(C)NC(=O)c2ccc(OC3CCN(CCc4ccccc4)CC3)cc2)n1 (centres undefined)	40	i	i	i	-3	-6.4*	30%*	2.6*
SMILES	PHOSPHO1 inh	ANO1 activ	CHT PAM	ANO1 block	HDAC3 inh	CHT inh	CHT block conf	HEK293 CHT ctr
CCOc1ccc(CCNC(=O)c2ccc(NC3=NC4CS(=O)(=O)CC4S3)cc2)cc1 (centres undefined)	37	i	i	i	3	i	nt	nt
COc1ccc(-c2csc3ncnc(N4CCN(CCO)CC4)c23)cc1	38	i	i	i	5	-7.9*	42%*	i
Cc1ccc(-n2c(-c3ccc(Cl)cc3)n[nH]c2=S)c(C)c1	-80	i	i	i	-7	i	nt	nt
CCOC(=O)c1ccc2ncc(C(=O)OCC)c(NCCN3CCOCC3)c2c1	nt	i	i	i	2	i	nt	nt
O=c1c(-c2ccccc2)c[nH]n1-c1cccc([N+](=O)[O-])c1	-82	i	i	i	2	-6.2*	45%*	i
CC1CCN(CC(O)COc2ccc(OCC(O)CN3CCC(C)CC3)cc2)CC1 (centres undefined)	-23	i	i	i	-7	-10*	5.8%*	i
Cc1nonc1NC(=O)CSc1ccc(-c2ccccc2)nn1	21	nt	i	i	7	-8*	23%*	i
CC(C)NC[C@H](O)c1ccc(O)c(O)c1	nt	i	i	i	-3	i	39%*	i
COc1cccc(-n2c(-c3cccc(S(=O)(=O)N(C)C)c3)n[nH]c2=S)c1	-2	i	i	i	6	i	nt	nt
Brc1ccc(C2=Nc3ccccc3C(c3ccncc3)=NN2)cc1	37	i	i	i	-7	-11*	i	i
CCn1c(SCC(=O)N2CCCC2)nc2c(c1=O)SCC2	-12	i	i	i	nt	i	nt	nt
